In PubChem BioAssay AID435022 (Sanford-Burnham Center for Chemical Genomics, 2010):
The campaign covered roughly 330,000 compounds. About 1,100 (0.33%) were called active. The sample holds actives, similar compounds and a random draw of the others, so the mix is not that of the screen. A number with no mark means an inactive call. Cut-off read from the data, not from the text of the source: active = inhibition above about 35%; inactive = the rest.

Experiment: lowers stimulated NF-kB luciferase signal in 697 B cells – cell-based, luminescence, uHTS, B-cell NF-kB inhibitor project, primary screen (AID 435022)
Conditions: 697 B-cell NF-kB luciferase reporter, PMA/ionomycin, 16 h; at 4 µM; active compounds read high
With `CC(=O)c1cnc(SCC(=O)O)nc1C` the inhibition was 10%. Compound `CCc1ccnc(NC(=O)Nc2ccc(OCc3ccccc3)cc2)c1` has an inhibition of 6.55%. In the case of `COC(=O)c1cc(OC)c(OC)cc1NC(=O)C1CCCO1` (stereo not drawn), the inhibition is reported as 6.92%. Work on `Cc1ccc(NC(=O)CSc2nnc(CNC(=O)c3ccccc3F)o2)cc1` yielded an inhibition of 0.808%. `Cc1n[nH]c(C)c1S(=O)(=O)N1CCCC(C(=O)Nc2ccc(Br)cc2)C1` (stereo not drawn) gave an inhibition of -12.3%. With `Cc1ccc(C)n1-c1ccncc1` the inhibition was 8.79%. `O=C(NCCCN1CCOCC1)c1cc(-c2cccc(O)c2)on1` gave an inhibition of 14.1%. With `C[C@@H]1O[C@@H](OC[C@H]2O[C@@H](Oc3c(-c4ccc(O)cc4)oc4cc(O)cc(O)c4c3=O)[C@H](O)[C@@H](O)[C@@H]2O)[C@H](O)[C@H](O)[C@H]1O` the inhibition was 3.19%. `CN(CC(=O)NCc1ccncc1)S(=O)(=O)c1ccc(Br)cc1` showed an inhibition of 12.7%. With `CC[n+]1cc(C)ccc1/C=C/c1ccc(N(C)C)cc1` the inhibition was 42.6% (active). For `O=C(c1ccco1)N1CCN(CC(=O)N(C2CCCCC2)C2CCS(=O)(=O)C2)CC1` (stereo not drawn), the inhibition was -18.1%. With `COc1cccc(Oc2ccc(N)cc2)c1` the inhibition was -22.3%. With `CCCCn1c(N)c(N(CCC(C)C)C(=O)COC(=O)c2ccc(CC)cc2)c(=O)[nH]c1=O` the inhibition was -5.34%. With `Cn1c(CCc2ccccc2)nnc1SCC(N)=O` the inhibition was -1.05%. For `CN(C(=O)CC(NC(=O)c1ccccc1)(c1ccccc1)c1ccccc1)c1ccccc1`, the inhibition was 12%. Work on `COc1ccc(OCC(=O)NN2Cc3ccccc3C2=N)cc1` yielded an inhibition of 0.554%. With `O=C(Cc1ccccc1)N1CCN(S(=O)(=O)c2ccc([N+](=O)[O-])cc2)CC1` the inhibition was 4.38%. With `C=CCSc1nc(N)cc(=O)[nH]1` the inhibition was 36.8% (active). For `COc1cc(NC(=O)C2CC(c3ccccc3O)=NO2)c(OC)cc1Cl` (stereo not drawn), the inhibition was 10.9%. Work on `CC1(C)Oc2ccc3ccc(=O)oc3c2/C(=C/NCCO)C1=O` yielded an inhibition of 5.05%. Compound `COC(=O)Cn1c2ccc(C)cc2c2nc(C)sc21` has an inhibition of 20.4%. Compound `CCN(CCCNC(=O)c1ccc2c(c1)NC(=O)CN2C)c1cccc(C)c1` has an inhibition of -19.3%. With `OCCCNc1nccc(-c2cc(Nc3cccc(Cl)c3)ncn2)n1` the inhibition was 67.2% (active). With `Cc1nc(Cl)c(C#N)c2c1CCCC2` the inhibition was 22.3%. For `C[C@@H]1C[C@@H]2O[C@H]2/C=C\C=C\C(=O)Cc2c(Cl)c(O)cc(O)c2C(=O)O1`, the inhibition was 83.8% (active). Compound `O=Cc1c(NCCCN2CCCC2=O)c2ccccc2[nH]c1=O` has an inhibition of 4.36%. With `Cn1c(=O)n(C)c2cc(C(=O)Nc3ccc4c(c3)OCO4)ccc21` the inhibition was 37.8% (active). With `C=CCn1c(C)cc(C2=NNC(=NCC)SC2)c1C` the inhibition was 37.3% (active). Compound `Cc1ccc(O)c(NC(=S)NC(=O)COc2ccc(Br)cc2)c1` has an inhibition of -17.9%. In the case of `O=C(CN1C(=O)c2ccccc2S1(=O)=O)NC1CCCCC1`, the inhibition is reported as 9.89%. `CCOc1ccc(C(=O)CCC(=O)NC2=NCCS2)cc1` showed an inhibition of 21.2%. In the case of `COc1ccc(CNC(=O)[C@@H]2CC=C[C@@H]3CCN(C4CC4)C(=O)[C@@H]32)cc1`, the inhibition is reported as 37.2% (active). `CC(=O)Nc1nc(C)c(Cc2ccccc2)c(=O)[nH]1` gave an inhibition of 16.1%. Work on `CC(Sc1nc2c([nH]c3ccccc32)c(=O)n1C)c1ccccc1` (stereo not drawn) yielded an inhibition of -2.36%. Work on `CC(C)(C)C(=O)NCCCNc1ccc([N+](=O)[O-])cc1` yielded an inhibition of 14.1%. For `Cn1nccc1C(=O)NC1CCCc2c1cnn2-c1ccccc1F` (stereo not drawn), the inhibition was 62.7% (active). In the case of `O=C(O)COc1ccc(-c2nccc(-c3cccs3)n2)cc1`, the inhibition is reported as 73.8% (active). `Cc1[nH][nH]c(=O)c1C(c1ccc(-c2ccc(Cl)cc2)o1)c1c(C)[nH][nH]c1=O` gave an inhibition of 15.2%. With `O=C(O)c1ccc(COc2c(F)c(F)cc(F)c2F)o1` the inhibition was 4.23%. With `CC1(C)Oc2ccc3ccc(=O)oc3c2/C(=N/O)C1=O` the inhibition was -15.2%. For `CCOC(=O)c1cc2c(=O)n3ccccc3nc2n(CC(C)C)c1=NC(=O)c1c(-c2c(F)cccc2Cl)noc1C`, the inhibition was 36.5% (active). For `Cc1ccc(NC(=O)c2cc([N+](=O)[O-])ccc2Cl)c(O)c1`, the inhibition was 38.8% (active). In the case of `COc1ccc(-c2cc(C(=O)NCCCN3CCOCC3)no2)cc1`, the inhibition is reported as 28.1%. For `NC(=O)C1CCN(C(=O)CC2C(=O)NCCN2Cc2cccc(Oc3ccccc3)c2)CC1` (stereo not drawn), the inhibition was -2.05%. Compound `Cc1ccccc1-c1cc(C(=O)NCc2cccs2)n(CC2CC(c3cccnc3)=NO2)n1` (stereo not drawn) has an inhibition of -9.9%. Compound `CCOC(=O)CSC1=N/C(=C/c2ccc(-n3cncn3)cc2)C(=O)N1C(C)=O` has an inhibition of 6.08%. Compound `CCCCCCCCCCOC(=O)C[N+](C)(C)CC1CCCCC1O` (stereo not drawn) has an inhibition of 10.5%. `C=CCC[C@@H](Cc1ccc(F)cc1)C(=O)O[C@H](CNC(=O)[C@H](CC=C)CC(=O)N(CCO)Cc1ccccc1)c1ccccc1` showed an inhibition of 1.62%. With `CC(C)(C)c1ccc(OC2=CS(=O)(=O)c3ccccc32)cc1` the inhibition was -29.9%. `CCOC(=O)C1CCN(C(=O)CSc2cc(=O)n(C)c3ccccc23)CC1` gave an inhibition of 25%. For `COc1ccc(C=C(C#N)C#N)c(CSc2ccccn2)c1`, the inhibition was 7.7%. In the case of `COc1cc(/C=C2/SC(=S)N(Cc3ccccc3)C2=O)cc(OC)c1O`, the inhibition is reported as 18.2%. `O=C1c2ccccc2S(=O)(=O)N1Cc1c(F)cccc1Cl` gave an inhibition of -1.55%. `CCOC(=O)C1=C(O)/C(=C/c2cc(C)n(-c3ccccc3)c2C)N=C1C` gave an inhibition of -12.5%. With `CCOc1ccc(/C=C2\SC(=S)N(NC(=O)c3ccncc3)C2=O)cc1OC` the inhibition was -7.88%. Work on `CC1(C)Cc2c(cnn2-c2cccc(F)c2)C(NC(=O)c2cc[n+]([O-])cc2)C1` (stereo not drawn) yielded an inhibition of -12.6%. In the case of `CCOC(=O)C1CCN(C(=O)C2CCCN(S(=O)(=O)c3ccc(OC)c(Cl)c3)C2)CC1` (stereo not drawn), the inhibition is reported as -44.7%. Compound `COc1ccc(CNC(=O)c2ccc(Br)s2)cc1OC` has an inhibition of -2.07%. For `Cc1ccnc2nc(C(=O)OCC(=O)N(CC(C)C)CC(C)C)nn12`, the inhibition was 6.38%. For `C/C(=N\Nc1nc(N2CCOCC2)nc(N2CCOCC2)n1)c1ccc([N+](=O)[O-])cc1`, the inhibition was 5.8%. In the case of `CC(C)C[C@@H](N)c1nnc(SCC(=O)c2ccc(Cl)cc2)o1`, the inhibition is reported as 67.6% (active). For `O=C(O)CCn1c(O)c(C=C2N=c3ccccc3=N2)sc1=S`, the inhibition was 55.2% (active). Compound `CCOC(=O)C1C(=O)NCC1c1ccccc1` (stereo not drawn) has an inhibition of 12.8%. Compound `O=C(O)c1n[nH]nc1-c1ccccc1` has an inhibition of 14.7%. For `CCOC(=O)c1c(C)n(C)c2ccc(OC)c(NS(=O)(=O)CC)c12`, the inhibition was -4.31%. Work on `CCCCC(CC)CNC(=O)C(=O)C1C(=O)Nc2ccccc21` (stereo not drawn) yielded an inhibition of 13.5%. `O=C(NCc1ccccc1CN1CCCC1)C1CCN(S(=O)(=O)c2ccc(Cl)cc2)CC1` showed an inhibition of -7.16%. In the case of `O=C(CS(=O)(=O)Cc1ccccc1)Nc1cccnc1`, the inhibition is reported as -24.8%. `O=C(OCCO)c1cc(Cl)c(C(=O)OCCO)cc1Cl` showed an inhibition of 19.5%. For `COc1ccc2cc(CCl)c(Cl)nc2c1`, the inhibition was -1.58%. For `Cc1cc(Nc2cc(N3CCN(C)CC3)nc(Sc3ccc(NC(=O)C4CC4)cc3)n2)n[nH]1`, the inhibition was 37% (active). With `Clc1ccc(C[n+]2cc(-c3ccccc3)n3c2CCC3)cc1` the inhibition was -17.7%. Compound `S=C(c1ccc(-c2ccccc2)o1)N1CCCCC1` has an inhibition of -134%. In the case of `COc1cc(C(=O)NCc2nnc(SCC(=O)c3ccc(Cl)cc3)o2)cc(OC)c1OC`, the inhibition is reported as 7.7%. With `CCNC(=O)CCc1nc(-c2ccc(C(C)(C)C)cc2)no1` the inhibition was 87.2% (active). With `Cc1nc2ccccc2c(=O)n1-c1ccc(F)c(NC(=O)c2cccs2)c1` the inhibition was -10.2%. With `COc1ccc(CNC(=O)C[C@H]2C[C@H](C(=O)N3CCOCC3)[C@@]3(C)c4[nH]c5cc(CCC(=O)N(C)C)ccc5c4CCN3C2=O)cc1OC` the inhibition was 11.5%. Work on `O=C(Nc1cccnc1)c1cc([N+](=O)[O-])ccc1Cl` yielded an inhibition of 12.2%. Work on `Cc1onc(-c2c(F)cccc2Cl)c1C(=O)OCC(=O)N1C(C)CCCC1C` (stereo not drawn) yielded an inhibition of -2.55%. For `O=C(COC(=O)c1ccc([N+](=O)[O-])cc1Cl)NC(=O)c1ccccc1`, the inhibition was -5.46%. `O=C(Nc1ccc2c(c1)OCO2)C1CC(c2c(F)cccc2Cl)=NO1` (stereo not drawn) gave an inhibition of 10.7%. In the case of `COc1ccc(NC(=O)c2sccc2SCC#N)cc1`, the inhibition is reported as 0.298%. `O=C(NOCc1ccccc1)c1cccc([N+](=O)[O-])c1` gave an inhibition of -12.3%. `Cc1cc(C(=O)O)c(S(C)(=O)=O)s1` gave an inhibition of 4.07%. With `CN(Cc1nc(-c2cnccn2)no1)Cc1n[nH]c2c1CCCCC2` the inhibition was 2.89%. For `NCCCC[C@@H]1NC(=O)[C@H](CCC(=O)O)NC(=O)c2cc([N+](=O)[O-])cc(I)c2NCC[C@@H](C(N)=O)NC1=O`, the inhibition was 18.3%. With `CC(=O)N(OCc1ccc(OC(C)C)c(Cl)c1)C(C)=O` the inhibition was -2.83%. For `COc1cc(N=Cc2c(O)[nH]c3ccccc23)cc(OC)c1OC`, the inhibition was 45.5% (active). `COc1ccc(CNC(=O)C2CCCC2)cc1` showed an inhibition of 9.55%. `Cc1c(Cl)cnc(NC(=O)COC(=O)C2CCCC2)c1Cl` gave an inhibition of 2.7%. For `CC1CCCN(C(=O)CN2C(=O)c3ccccc3S2(=O)=O)C1` (stereo not drawn), the inhibition was -17.2%. Work on `O=C(C1CCCN(S(=O)(=O)c2ccc([N+](=O)[O-])cc2)C1)N1CCCCC1` (stereo not drawn) yielded an inhibition of -4.88%. Compound `Cn1nc(C(F)(F)F)cc1-c1ccc(/C=C(\C#N)C(=O)c2cccc(C(F)(F)F)c2)s1` has an inhibition of -34.9%.
